Screening results deposited in PubChem by National Center for Advancing Translational Sciences (NCATS).
In the library only some 2.6% were active in any assay of this set; here they are far more common.
Cruzain Triton = qHTS Assay for Promiscuous and Specific Inhibitors of Cruzain (with detergent) | purified cruzain, Z-FR-AMC fluorescence, 0.01% Triton | Potency, µM, for the others: max response, negative = inhibition, actives largely listed as inhibitors | actives 0.43% (n = 200,000);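 further: plate controls were neutral wells for no effect and buffer without enzyme for full effect; nearly all actives have a fitted effect of over 40% in size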
Target sequence (P25779 123-467 limits assumed): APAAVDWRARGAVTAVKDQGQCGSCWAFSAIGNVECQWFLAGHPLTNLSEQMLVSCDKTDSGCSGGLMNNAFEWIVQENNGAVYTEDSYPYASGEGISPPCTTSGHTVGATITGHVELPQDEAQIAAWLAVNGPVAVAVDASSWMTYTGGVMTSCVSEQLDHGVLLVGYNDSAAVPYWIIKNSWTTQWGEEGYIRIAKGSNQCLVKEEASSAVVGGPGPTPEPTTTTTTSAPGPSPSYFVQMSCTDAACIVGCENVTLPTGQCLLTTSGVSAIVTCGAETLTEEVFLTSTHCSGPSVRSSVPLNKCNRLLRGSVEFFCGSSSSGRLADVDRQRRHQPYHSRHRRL
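Cysteine protease activity tested under reducing, mildly acidic conditions (100 mM sodium acetate pH 5.5, 5 mM DTT) plus 0.01% Triton X-100. Cruzain 1.5 nM; substrate Z-FR-AMC 2 uM; 15 min compound preincubation at room temperature.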
Cruzain inh noDet = qHTS Assay for Promiscuous and Specific Inhibitors of Cruzain (without detergent) | purified cruzain, Z-FR-AMC fluorescence, no detergent | Cruzipain (Trypanosoma cruzi), P25779 | AID 1476, 2009 | actives 2.3% (n = 200,000) | Potency, µM, for inactives: max response, negative = inhibition, hits mostly inhibitors;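 further: plate controls were enzyme without inhibitor for no effect and buffer without enzyme for full effect; nearly all actives have a fitted effect of over 40% in size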
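Purified cruzain at 1.5 nM, pre-incubated 15 min with compound at room temperature in 100 mM sodium acetate pH 5.5, 5 mM DTT, 0.00005% Triton X-100. Reaction started with 2 uM Z-FR-AMC; AMC fluorescence increase over 60 s gives rate.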
The depositor's hits bear a star; u = inconclusive. The call rests on the fitted dose curve; in most records, active means well fitted curve in the direction sought with a large enough effect; inconclusive means small, poorly fitted or top-dose-only effect, or another doubt; inactive means no such curve, though single readings can be large; an effect the other way counts as inactive or inconclusive. Potency means the concentration at half of the fitted maximal effect.

SMILES | Cruzain Triton | Cruzain inh noDet
COc1ccc(N2CC(NC(=O)c3cccs3)CC2=O)cc1OC (stereo unspecified) | -2% | -10%
COc1cc2c(cc1NC(=O)CN1CCN(S(=O)(=O)c3ccccc3F)CC1)oc1ccccc12 | 1% | 25µM*
O=C(Nc1ccc2oc(-c3ccc4ccccc4c3)nc2c1)c1ccc2c(c1)OCCO2 | -3% | 10µM*
Cc1cc(NC(=O)c2ccc3c(c2)C(=O)N(C)C3=O)no1 | 2% | 10%
CN1/C(=C\C(=S)NC(=O)c2ccc([N+](=O)[O-])cc2)C(C)(C)c2ccccc21 | -11% | u
CCOC(=O)N1CCc2c(sc3c2c(=O)n(Cc2ccccc2)c(=O)n3Cc2ccccc2Cl)C1 | 0% | 5%
Cc1ccc(-c2nc3ccccc3[nH]2)cc1NC(=O)c1sc2cc(Cl)ccc2c1Cl | -3% | 7.9µM*
CN1C(=O)c2ccccc2Sc2ccc(NC(=O)NCc3cccc(Cl)c3)cc21 | -8% | u
Cc1ccc2cc(CN(Cc3ccc4c(c3)OCO4)Cc3nnnn3Cc3ccco3)c(=O)[nH]c2c1 | -10% | -3%
Cc1ccc(NC(=O)CN2CCC(NC(=O)C3CCCCC3)CC2)c(Br)c1 | -2% | -13%
COc1cccc(-n2c(=O)c3c(C)c(C)sc3n(CC(=O)Nc3ccccc3OC)c2=O)c1 | -2% | -7%
CCOc1ccc(N(C)C(CNS(=O)(=O)c2ccccc2)c2ccccc2)cc1 (stereo unspecified) | -11% | 7%
COc1ccc(S(=O)(=O)c2c(Nc3c(C)cccc3C)sc(C(=O)c3ccc4c(c3)OCO4)c2N)cc1 | -3% | 7.9µM*
CCCC(=O)OCCNc1cc(SCc2ccco2)c2nonc2c1[N+](=O)[O-] | 25µM* | -30%
Cc1ccccc1CCNC(=O)c1ccc2c(c1)c(C)c(C)n2C | -3% | u
O=C(c1ccc([N+](=O)[O-])cc1)N1CCN(c2ccc(Nc3ccccc3)nn2)CC1 | -10% | -25%
O=C(COC(=O)c1cccc(N2C(=O)c3ccccc3C2=O)c1)Nc1ccccc1 | -2% | 6%
CCN(CC)C(=O)CSc1nc2ccccc2c(=O)n1-c1cccc(OC)c1 | -2% | -1%
O=C1N/C(=N\N=C\c2ccc3ncccc3c2)SC1Cc1ccc(SC(F)F)cc1 (stereo unspecified) | 25µM* | 16µM*
O=c1c(Oc2ccccc2F)coc2cc(OCc3cnn(-c4ccccc4)c3)ccc12 | -4% | -29%
CCN(c1ccc(C)cc1C)S(=O)(=O)c1nnc(NC(=O)c2ccccc2OC)s1 | -1% | 10%
COc1ccc(S(=O)(=O)N2CCC(CN3C(=O)c4cccc5cccc(c45)C3=O)CC2)cc1 | -3% | 25µM*
CCOc1ccccc1OCC(=O)Nc1ccc(N2CCCCC2)cc1 | 2% | -5%
COc1ccc(S(=O)(=O)Nc2ccccc2C(=O)NCc2ccco2)cc1Br | u | 25µM*
CCOc1cc(/C=N/NC(=O)C(C)Sc2ccccn2)ccc1O (stereo unspecified) | -3% | 2%
SMILES | Cruzain Triton | Cruzain inh noDet
O=C(Nc1ccc([N+](=O)[O-])cc1)C1CC1(c1ccccc1)c1ccccc1 (stereo unspecified) | -9% | 5%
COc1ccc2[nH]c(=O)c(CN(C(=O)c3cccc(Cl)c3)c3ccccc3C)cc2c1 | 0% | -22%
Cn1c(=O)c2c(nc(NCCCCO)n2Cc2ccccc2Cl)n(C)c1=O | -3% | 8%
CC(=O)c1ccc(NC(=O)c2nc(-c3ccccc3)n(-c3ccc(Cl)cc3)n2)cc1 | -5% | 13µM*
O=C(NC(=S)Nc1ccc(N2CCCCC2)cc1)c1ccc2c(c1)OCCO2 | -4% | 25µM*
Cc1nn2c(N)c(C#N)cnc2c1-c1ccc(Cl)cc1 | 6% | 25µM*
CC(/C=C(\NC(=O)c1ccccc1)C(=O)N=Nc1c(O)[nH]c2ccc(C)cc12)=C\c1ccccc1 | -2% | 25µM*
S=C([S-])NCCNC(=S)[S-].[Zn+2] | 32µM* | u
CC1CC(C)CN(c2ccc(C(=O)OCC(=O)NC3CCCc4ccccc43)cc2[N+](=O)[O-])C1 (stereo unspecified) | 1% | u
CCOc1ccc(C(=O)NCC(=O)OCC(=O)N2CCCCC2)cc1 | -11% | 0%
CCc1ccc(NC(=O)C(=O)NCC(c2cccnc2)N2CCN(Cc3ccccc3)CC2)cc1 (stereo unspecified) | -4% | 2%
Nc1nonc1-c1nc2ccccc2n1Cc1c(Cl)cccc1Cl | -4% | 25µM*
COc1ccc(-n2c(SCC(=O)c3ccccc3)nc3c([nH]c4ccccc43)c2=O)cc1 | 0% | 6%
Cc1ccc(NC(=O)CSC2=Nc3ccccc3C3=NC(Cc4ccccc4)C(=O)N23)cc1C (stereo unspecified) | -6% | -21%
NC(N)=Nc1nc(CSCC/C(N)=N\S(N)(=O)=O)cs1 | 25µM* | 13µM*
O=C(N/N=C/c1ccc(-c2cccc(C(F)(F)F)c2)o1)c1ccccc1Br | -9% | 18%
COC(=O)c1ccccc1NC(=O)c1ccc(COc2cccc3ccccc23)o1 | -1% | 16µM*
CCc1ccc(N2C(=O)CS(=O)(=O)C23C(=O)N(Cc2ccccc2F)c2ccccc23)cc1 (stereo unspecified) | -5% | 3.2µM*
O=C(Nc1ccc(Cl)cc1F)c1cc(S(=O)(=O)NCc2ccc3c(c2)OCO3)ccc1F | 1% | 6%
O=C(Nc1ccccc1)/C(=C\c1ccncc1)NC(=O)c1ccccc1 | -1% | -2%
Cc1ccc(C2=Nc3ccccc3N(CC(=O)Nc3ccccc3C)C(=O)C2)cc1C | -4% | 1%
COc1ccccc1OCc1nnc(-c2ccccc2)o1 | -2% | -6%
CCCCCCc1cc2cc(-c3nnc(-c4ccc(C)cc4)o3)c(=O)oc2cc1O | 3% | -1%
CSCCC(NC(=O)c1ccc(Cl)cc1)C(=O)OCC(=O)Nc1cc(Cl)ccc1C#N (stereo unspecified) | 25µM* | -29%
COc1cc(/C=C(\C#N)c2nc3ccccc3[nH]2)cc(Br)c1OCc1ccccc1 | -2% | u
SMILES | Cruzain Triton | Cruzain inh noDet
CCc1ccc(CN(Cc2cn[nH]c2-c2ccc(OC)cc2)C(=O)Nc2cc(Cl)ccc2OC)cc1 | -8% | -2%
N#C/C(=C\c1ccc(-c2ccc(Cl)c(C(=O)O)c2)o1)c1nc2ccccc2[nH]1 | -3% | -5%
CC(=O)COC(=O)CNC(=O)c1ccc(Br)cc1 | -24% | -24%
O=C(Nc1ccc(N2CCCC2)cc1)C(c1ccccc1)c1ccccc1 | -12% | 7.9µM*
CCOC(=O)c1[nH]c2c(c1Cc1ccccc1)C(=O)CC(c1ccc(C(C)(C)C)cc1)C2 (stereo unspecified) | -4% | 10µM*
CCN(CC)S(=O)(=O)c1ccc(/C=C/C(=O)OCC(=O)Nc2cccc3ccccc23)cc1 | -2% | -10%
OC(CNCCC1C=Nc2ccccc21)Cn1c2ccc(Cl)cc2c2cc(Cl)ccc21 (stereo unspecified) | -16% | 6.3µM*
CCC(CC)C(=O)Nc1nc(-c2ccc3c(c2)CCN3C(=O)C2CC2)c(C)s1 | -7% | -2%
COc1ccc(NS(=O)(=O)c2ccc3nc(COc4cccc5ccccc45)[nH]c3c2)cc1 | -2% | 32µM*
